Compound activity as filed in PubChem BioAssay.
CBX7 AlphaScr: inhibitors of human CBX7 binding to H3K27me3 peptide | O95931 | AlphaScreen His6-CBX7 / biotin-H3K27me3 peptide binding; hits give low values | normalised signal (fraction of DMSO) (no concentration beside the values) | 66,000 compounds, 1.1% hits | AID 1224903; in the data active means normalised signal below about 0.5
Target sequence (O95931 whole entry, looked up): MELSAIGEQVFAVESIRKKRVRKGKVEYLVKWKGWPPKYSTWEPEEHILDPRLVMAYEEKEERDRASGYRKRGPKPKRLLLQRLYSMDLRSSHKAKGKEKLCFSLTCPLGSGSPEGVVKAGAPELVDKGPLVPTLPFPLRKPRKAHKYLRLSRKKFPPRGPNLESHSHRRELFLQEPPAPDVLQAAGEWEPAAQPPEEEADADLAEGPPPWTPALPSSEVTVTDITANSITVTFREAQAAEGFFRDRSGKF
* hit, by the source's call. The sample as a whole holds a higher share of hits than the screen did.

SMILES	CBX7 AlphaScr
Cc1cccc(NC(=O)c2cnn3cccnc23)c1C	1.07
COc1cc(OC)cc(-c2nnc(NC(=O)c3ccc(S(=O)(=O)N4CCOCC4)cc3)o2)c1	0.85
Cc1ccc(S(=O)(=O)Nc2cccc3cccnc23)cc1	0.0846*
CCOc1cc(-n2nc(-c3ccccc3)cc2-c2ccccc2)ncn1	1.2
O=C(NCCCn1ccnc1)C(=O)NCCc1ccccc1	1.18
Cc1ccc(C)c(-c2[nH]c(-c3ccc(O)cc3)nc2-c2ccccc2)c1	0.58
COCCCNC(=O)c1sc2ncn(CC(=O)Nc3cccc(C(F)(F)F)c3)c(=O)c2c1C	0.97
COC(=O)c1c[nH]n2c(NC3CCCCC3)c(-c3cccs3)nc12	0.519
Cc1ccc(NC(=O)C2(N(C)C(=O)Cc3nc(N)n[nH]3)CCCCC2)cc1	0.793
COCCNC(=O)c1cc(-c2ccc(O)cc2)on1	1
CCN(CCNC(=O)c1cnn(-c2ccccc2)c1-n1cccc1)c1ccccc1	1.02
O=C(NCCC1=CCCCC1)c1nnc(Cc2ccc(Cl)cc2)o1	0.988
O=C(Nc1ccc(-c2noc(Cc3ccc(Cl)cc3)n2)cc1)c1ccccn1	1.23
COc1ccc(-c2cc(C(=O)NCCN3CCN(c4ccccc4)CC3)c3cc(C(C)C)ccc3n2)cc1	1.02
CC(C)(C)n1cnc2cc(NCc3ccc(Br)cc3)ccc21	0.779
O=C1CN(C(=O)Cc2cccc3ccccc23)C(c2ccccc2)c2cc(F)ccc2N1 (stereo not given)	0.875
CN(C(=O)Cc1nc(N)n[nH]1)C1(C(=O)Nc2ccccc2)CCCCC1	0.0266*
CCCc1cc(-c2nc(-c3cccc([N+](=O)[O-])c3)cs2)ccn1	0.429*
Cc1ccn2c(-c3csc(Nc4cccc(C(=O)O)c4)n3)c(C)nc2c1	0.79
Cc1ccc(S(=O)(=O)N2CCC(c3nc4cc(C(=O)O)ccc4n3C3CCCCC3)CC2)cc1	0.913
CCCCN(C)S(=O)(=O)c1ccc(C(=O)Nc2nnc(-c3cccs3)o2)cc1	0.68
COc1ccc(-c2nc3cc(C)ccn3c2NC(=O)c2cccc(C)c2)cc1	0.799
CCc1nnc(NC(=O)c2ccc(S(=O)(=O)N(CCOC)CCOC)cc2)o1	0.504
COCc1nnc(NC(=O)c2ccc(S(=O)(=O)N(C)C)cc2)o1	0.559
COC(=O)c1c[nH]n2c(NC3CCCCC3)c(-c3ccc(OC)cc3)nc12	0.317*
SMILES	CBX7 AlphaScr
O=S(=O)(c1cnc[nH]1)N1CCN(c2ccccn2)CC1	0.933
CCCCn1cnc2cc(NCc3ccccc3OCC)ccc21	0.189*
Cc1nc(C)c(-c2csc(Nc3ccc(Cl)cc3)n2)s1	0.588
COc1ccc(Cc2noc(-c3cc(-c4ccncc4)nc4ccccc34)n2)cc1	0.486*
COC(=O)CNc1c(-c2ccccn2)nc2ccc(Br)cn12	0.0635*
CCCCN(CC)S(=O)(=O)c1ccc(C(=O)Nc2nnc(COC)o2)cc1	0.0616*
CCCn1cnc2cc(NCc3ccc(C)cc3)ccc21	0.463*
COc1ccc(C2Sc3ccccc3NC3=C2C(=O)c2ccccc23)cc1OC (stereo not given)	0.4*
Cc1cc(C(F)(F)F)nc2sc3c(O)cc(=O)[nH]c3c12	0.903
CN(C1CCCCC1)S(=O)(=O)c1ccc(C(=O)Nc2nnc(-c3cccs3)o2)cc1	0.923
Cc1cccc(C)c1Nc1c(-c2ccccc2F)nc2cccc(C)n12	0.869
CN(Cc1ccccc1)S(=O)(=O)c1ccc(C(=O)Nc2ccc(-c3nc4ccccc4[nH]3)cc2)cc1	1.03
Cc1ccc(C)c(CN2C(=O)c3ccccc3S(=O)(=O)c3ccc(C(=O)NCC4CCCO4)cc32)c1 (stereo not given)	1.04
Nc1c2c(nc3sc4c(c13)CCCCC4)CCCCC2	0.952
COc1ccc(-c2nnc(NC(=O)c3ccc(S(=O)(=O)N(C)Cc4ccccc4)cc3)o2)c(OC)c1	0.00137*
CCCCN(C)S(=O)(=O)c1ccc(C(=O)Nc2nnc(-c3ccc(OC)cc3OC)o2)cc1	0.972
CN(c1ccccc1)S(=O)(=O)c1ccc(C(=O)Nc2nc(-c3ccccn3)cs2)cc1	0.167*
CCN(CCNC(=O)c1cc(-c2cccnc2)nc2ccccc12)c1ccccc1	0.474*
CCN(Cc1ccccc1)S(=O)(=O)c1ccc(C(=O)Nc2nnc(COC)o2)cc1	0.883
O=C(CCCN1Cc2ccccc2C1)Nc1c2c(nc3c1CCC3)CCCC2	1.04
COc1ccccc1-c1nnc(NC(=O)c2ccc(S(=O)(=O)N3CCCC(C)C3)cc2)o1 (stereo not given)	0.823
O=C(c1cccc(C#Cc2ccccc2)c1)N1CCN(c2cccc(C(F)(F)F)c2)CC1	0.94
CCCCN(C)C(=O)c1ccc2c(c1)N(Cc1ccccc1F)C(=O)c1ccccc1S2=O (stereo not given)	1.13
Cc1cccc(-c2nc(CSCC(=O)N3CCc4ccccc4C3)c(C)o2)c1	0.937
COc1ccccc1NC(=O)c1sc2ncn(CC(=O)N3CCCC3)c(=O)c2c1C	1.02
SMILES	CBX7 AlphaScr
Cc1ccc(S(=O)(=O)Nc2nc3ccccc3nc2Nc2ccccc2Cl)cc1	0.988
O=C(Nc1nc(-c2ccc(Cl)cc2)cs1)c1ccc(S(=O)(=O)N2CCCCC2)cc1	0.931
Cc1ccc(NC(=O)CC2Sc3ccccc3NC2=O)cc1C (stereo not given)	1.02
CCc1nnc(NC(=O)c2ccc(S(=O)(=O)N(C)c3ccccc3)cc2)o1	0.677
COc1c(-c2cc(-c3ccccc3)n[nH]2)c(O)c(OC)c2occc12	0.649
COc1ccc(-c2nnc(NC(=O)c3ccc(Cl)cc3)o2)cc1	0.554
Cn1cnc2cc(NCc3cccc(Br)c3)ccc21	0.851
CCOC(=O)c1nc(Nc2ccc(NC(C)=O)cc2)c2ccccc2n1	0.924
COc1ccc(-c2noc(N(C)CC(=O)Nc3ccc(OC)cc3OC)n2)cc1	0.971
COc1ccc(-c2[nH]c(-c3ccc(C)cc3)nc2SCC(=O)Nc2ccc(OC)c(OC)c2)cc1	1.04
Cc1[nH]c2ccc(-c3nnc(SCCO)n3-c3ccc(Br)cc3)cc2c1C	0.455*
COc1ccc(CCNC(=O)c2cnn(-c3ccccc3)c2-n2cccc2)cc1OC	0.996
COc1ccc(-c2nc(SCC(=O)NC3CCCC3)c(-c3ccc(C)cc3)[nH]2)cc1OC	0.988
O=C(Nc1nnc(-c2ccccc2)o1)c1ccc(Cl)c(Cl)c1	0.793
CC(C)c1ccc2oc(-c3ccc(NC(=O)c4ncn[nH]4)cc3)nc2c1	0.0257*
CCOc1ccc(-c2nc(CSCC(=O)NCc3ccc(OC)cc3)c(C)o2)cc1	0.821
COc1ccc(N2CCN(c3oc(COc4ccc(C)cc4)nc3C#N)CC2)cc1	0.485*
Fc1ccc(Nc2c(-c3ccccn3)nc3ccc(Br)cn23)cc1	0.946
COc1ccc(-c2noc(-c3cc(-c4ccccc4)nc4ccccc34)n2)cc1	1.24
CCCn1cnc2cc(NCc3ccccc3OCC)ccc21	0.906
Cc1c(-c2ccccc2)nc2sc3c(c2c1N)CCCC3	0.474*
Cc1ccc(C2NC(C(=O)O)Cc3c2[nH]c2ccccc32)cc1 (stereo not given)	1.04
CCSc1nnc(-c2ccc3[nH]c(C)c(C)c3c2)n1-c1ccccc1	0.936
